# Data: PubChem BioAssay (NCI)
# This is part of a sample that, as a whole, favours compounds with a hit. Of some 83,000 tested, about 20% had one in any assay.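 Single-dose data. Exposure time 48 hours. Values below 10 considered active.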 Unmarked numbers belong to inactive results. Calls of active or inactive are those of the source.
# Tests used:
# Assay in all cases: NCI-60 one-dose screen, 48 h (100 = growth as untreated, 0 = no growth, -100 = all killed)
# Settings in all cases: 10 µM unless noted
# [1] = system: SR leukemia
# [2] = system: RPMI-8226 leukemia
# [3] = system: OVCAR-8 ovarian
# [4] = system: OVCAR-5 ovarian
# [5] = system: OVCAR-4 ovarian
# [6] = system: SK-OV-3 ovarian
# [7] = system: OVCAR-3 ovarian
# [8] = system: HS 578T breast
# [9] = system: NCI/ADR-RES ovarian
# [10] = system: T-47D breast
# [11] = system: BT-549 breast
# [12] = system: MDA-MB-435 melanoma
# [13] = system: SW-620 colon
# [14] = system: MCF7 breast
# [15] = system: HCT-116 colon
# [16] = system: HCC-2998 colon
# [17] = system: KM12 colon
# [18] = system: IGROV1 ovarian
SMILES,growth [1],growth [2] [%],growth [3],growth [4],growth [5],growth [6],growth [7],growth [8],growth [9],growth [10],growth [11],growth [12],growth [13],growth [14],growth [15],growth [16],growth [17],growth [18]
Cc1cc(=O)oc2cc(Oc3nc(-c4ccccc4)cn4c(-c5ccccc5)cnc34)ccc12,54.5%,51,61.6%,105%,60.7%,63.1%,76.6%,58.6%,45.4%,38.5%,82.6%,72.1%,88.3%,50.5%,39.3%,81%,75.5%,
O=C(Nc1ccccc1C(F)(F)F)C1=NCCCCN1,102%,99.6,99.9%,94.7%,99%,108%,101%,99.8%,103%,101%,105%,100%,92.9%,99.7%,99.5%,102%,102%,
CCOC(=O)c1cnc2sc(-c3ccc(OC)cc3)nc2c1Cl,96.8%,93.1,112%,118%,86.9%,121%,108%,89.3%,90%,97.2%,107%,87.7%,114%,88%,87.8%,114%,90.7%,
COc1ccc(/C=C2/CCc3cc4ccc(OC)cc4[o+]c32)c(O)c1,-2.1% (active),14.1,42.9%,115%,75.9%,103%,49.8%,75.3%,53.8%,67.2%,96.2%,2.85% (active),11.9%,48.1%,-64.1% (active),64.3%,45.4%,
N#Cc1nn(-c2ccccn2)c(N)c1C#N,86.2%,110,106%,97.5%,105%,91.5%,114%,105%,104%,84.1%,98.3%,101%,115%,99.8%,87.7%,106%,101%,
COc1cc(OC)cc(C(=O)Nc2cnc(Nc3ccc(N4CCOCC4)nc3)nc2Oc2ccc(C(F)(F)F)cc2)c1,73%,86.2,39.7%,92.9%,8.78% (active),111%,62.8%,30.4%,60.1%,69.9%,77.5%,74.9%,,59.1%,16.1%,99.9%,88%,
O=C(Nc1ncc(Cc2ccc(Cl)cc2)s1)c1ccc2c(c1)OCCO2,4.7% (active),,21.7%,37.1%,50%,33.4%,2.45% (active),23.6%,10.9%,46.1%,38.1%,5.85% (active),35.4%,10.2%,9.61% (active),23.2%,12.7%,22.3%
C#Cc1cccc(Nc2nc(Cl)nc3cc(NC(=O)CCl)ccc23)c1,-39.7% (active),,-23.9% (active),-92% (active),-66.4% (active),-18.9% (active),-88.1% (active),-14% (active),-14.4% (active),-44.7% (active),-89.3% (active),-76.7% (active),-77.8% (active),-49.5% (active),-90.1% (active),-84% (active),-62.5% (active),-59.8% (active)
Cn1cc(-c2csc(-c3cn(CCO)c4ccc(F)cc34)n2)c2cccnc21,20.7%,,75.9%,65.6%,36%,73%,49.7%,79.8%,45.5%,9.75% (active),52.8%,1.7% (active),,34.9%,35.8%,64.1%,30.6%,51.9%
Cc1nn(-c2ccccc2)c(Oc2ccccc2)c1/C=N/NC(=O)Cn1c(=O)sc2ccccc21,38.2%,,48.8%,81.5%,44.1%,61%,61.6%,67.6%,44.4%,14.7%,25.6%,54.3%,72%,25.4%,38.1%,72.2%,56%,54.4%
Cc1ccc2c(n1)C[C@H](C(C)(C)O)CC[C@H]2C,107%,,101%,94.7%,99.6%,99.1%,113%,111%,104%,96.5%,112%,102%,104%,94.6%,97.4%,102%,109%,104%
CCOC(=O)c1c(C)nc2c(c1N)C(=O)C(=O)N2CCc1ccc(OC)c(OC)c1,35.9%,,77.9%,94.9%,54.8%,76.6%,61.5%,89%,41.9%,44.6%,64.4%,41.4%,47.8%,20.3%,,93.7%,58.3%,74%
COc1nc2ccccc2cc1/C=[N+](\[O-])c1ccccc1,21.5%,,37.3%,97.4%,74.3%,87.3%,86.2%,81.5%,44.9%,58.9%,86.7%,42.2%,28.4%,28.6%,10.2%,105%,84%,
CCNCCNc1c(C)c(-c2ccc(C(F)(F)F)cc2)c(C#N)c2nc3ccccc3n12,-0.902% (active),,95.3%,104%,88.2%,111%,96.4%,90.8%,101%,82.6%,75.5%,65.2%,93.6%,76.2%,93.4%,99.4%,97%,78.9%
CCOC(=O)c1ccc2c(c1)c1c(C)c3cnccc3c(C)c1n2C,14.9%,,-21.5% (active),-46.7% (active),-14.8% (active),-21.4% (active),-47.5% (active),-27.6% (active),-33.1% (active),-23.1% (active),-54% (active),-65.8% (active),-7.3% (active),-28.9% (active),-85.2% (active),-70.7% (active),-7.02% (active),-62.7% (active)
O=C1C(c2c(O)[nH]c3ncccc23)=Nc2ccccc21,82.5%,,84.4%,77.7%,80.4%,69.6%,75.8%,72.5%,82.7%,48.4%,70.6%,92.9%,102%,41%,48.5%,25.3%,69.5%,-40.9% (active)
CN(C)CCOc1ccc(/C(=C(/CCCCCCCCCC[P+](c2ccccc2)(c2ccccc2)c2ccccc2)c2ccccc2)c2ccccc2)cc1,-53.4% (active),,-53.5% (active),-97.2% (active),-81.6% (active),-81% (active),-93.9% (active),-36.4% (active),-69% (active),-56.2% (active),-78.3% (active),-98.1% (active),-85% (active),-77.9% (active),-72% (active),-83.9% (active),-80.9% (active),-76.5% (active)
O=C(O)c1nn(-c2ccc(Cl)cc2)nc1N1CCCC1,99%,,96%,94.9%,91.2%,97.2%,105%,97%,99.5%,94.4%,95.4%,100%,90.6%,91%,101%,103%,107%,93%

SMILES,growth [1],growth [2] [%],growth [3],growth [4],growth [5],growth [6],growth [7],growth [8],growth [9],growth [10],growth [11],growth [12],growth [13],growth [14],growth [15],growth [16],growth [17],growth [18]
CCOC(=O)C1=C(c2ccccc2)N=C2N(c3ccccc3)N=C(C(C)=O)N2C1c1ccc(Br)cc1 (stereo not drawn),81.8%,,93.9%,104%,104%,112%,102%,83.2%,103%,79.8%,98.3%,101%,97%,89.2%,84.7%,103%,94.9%,88%
COc1cc(NC(=O)c2cncnc2Nc2ccc3c(ccn3Cc3cccc(F)c3)c2)cc(OC)c1,19.7%,,65.8%,71.7%,95.1%,67%,23%,51%,42.1%,70.9%,68.1%,-4.76% (active),29.6%,28.2%,44.5%,72.9%,34.8%,50.8%
O=c1[nH]c(CN2CCN(c3ccccc3)CC2)nc2c(Br)cc(Br)cc12,3.49% (active),,104%,95.3%,105%,96.4%,103%,91.7%,104%,103%,123%,108%,102%,110%,107%,101%,105%,29.4%
Cc1ccccc1NC(=O)Cn1cc(CN2CCN(c3ccnc4cc(Cl)ccc34)CC2)nn1,86.8%,,103%,103%,94%,95.6%,105%,85.5%,99.1%,92.4%,93.4%,99.4%,94.2%,93.9%,100%,93.3%,91.5%,99.8%
CN(C)C(=O)OCc1ccc2c(Cl)cc(Cl)c(O)c2n1,34.3%,,22.6%,77.4%,20.8%,50.1%,30.6%,71.8%,14.8%,37.8%,60.3%,31.2%,25.7%,32.4%,31.6%,61.8%,35.4%,40.9%
N#Cc1c(-c2ccc(F)cc2)cc(-c2cccc(Cl)c2)[nH]c1=O,113%,,53.4%,112%,28%,79.3%,7.21% (active),46%,71.2%,59.9%,54.6%,77.1%,104%,54.5%,67.1%,94.2%,56.1%,62.8%
CC(C)=CC(=O)C1C(=O)c2ccccc2C1=O,91.3%,,97.8%,97.3%,102%,90.4%,95.7%,102%,108%,97.3%,108%,98.9%,,93.4%,103%,111%,103%,70.5%
O=C(c1ccccc1)[C@@H](c1ccccc1)[C@]1(O)C(=O)Nc2ccccc21,102%,,92.6%,82.1%,98.7%,84%,94.2%,93.3%,102%,85.2%,95%,98.4%,100%,92.4%,,104%,85.5%,98.4%
O=C(OCc1ccc2c(Br)cc(Br)c(O)c2n1)N1CCN(C(=O)c2cc3ccccc3[nH]2)CC1,31.3%,,25.5%,54.3%,26%,40.1%,31.3%,48.2%,7.07% (active),27.9%,56%,43.9%,25.3%,29.5%,22.4%,53.1%,29.5%,31.5%
COc1cccc2cc(N(C)c3nc(C)nc4c3CCC4)ccc12,9.67% (active),,10.5%,52.2%,47.1%,19.5%,-18.1% (active),17.9%,12.6%,50.7%,1.76% (active),-3.22% (active),19.7%,15.1%,-14.2% (active),17.5%,0.0953% (active),24.2%
N/C(=N\c1nc2ccccc2s1)NC(=O)Nc1ccccc1,15.7%,,41%,51.7%,73.8%,51%,28.4%,27.8%,17.6%,39.4%,49.5%,2.22% (active),24.7%,16.6%,17.1%,62.7%,25.4%,58.8%
C#CCOc1cccc(Nc2ncnc3c(NC(=O)CCl)cccc23)c1,-39.4% (active),,-0.718% (active),67.6%,-27% (active),81.7%,-79% (active),50.6%,18.8%,-31.4% (active),23%,26.4%,1.15% (active),10.9%,2.88% (active),91.8%,28.6%,-58.9% (active)
Cc1ccc(C2=Nc3c(N)nc(N)nc3NC(c3cccc(Nc4ccnc5cc(C(F)(F)F)ccc45)c3)C2)cc1 (stereo not drawn),-8.2% (active),,36.2%,105%,58.2%,31.4%,12.6%,26.3%,30.1%,46.9%,94%,-40.1% (active),19.1%,6.88% (active),1.85% (active),35%,15%,36.1%
Cc1c(C(=O)C(SC(=S)N2CCOCC2)SC(=S)N2CCOCC2)nnn1-c1ccc([N+](=O)[O-])cc1,69.7%,,99.1%,102%,109%,93.3%,108%,123%,111%,92.3%,92.5%,105%,100%,79.5%,96.5%,104%,111%,98%
Cc1ccccc1NC(=O)c1sc2nc3c(cc2c1N)CCCC3,14.3%,,29.7%,81.6%,61.8%,25.1%,11.3%,55.8%,26.5%,29.6%,63.5%,-18.4% (active),19.2%,13.3%,29%,64.8%,25.2%,57%
Cc1c(-c2cnc3ccc(Cl)cc3c2C(=O)O)nnn1-c1ccc(Cl)cc1,95.9%,,101%,89.9%,106%,90.4%,110%,109%,101%,88%,82%,105%,,98.5%,76.7%,102%,109%,108%
CCOC(=O)/C(=C\c1ccccc1Cl)P(=O)(OCC)OCC,-0.778% (active),,59.1%,82.4%,75.1%,95.7%,56.1%,80.3%,44%,39.5%,57.6%,45.1%,,17.8%,44.2%,,52.9%,65.7%
COC(=O)[C@@H](Cc1c[nH]c2ccccc12)NC[C@@H](O)CN1C(=O)/C(=C\c2cc(OC)c(OC)c(OC)c2)c2ccccc21,12.2%,,59.3%,105%,63.1%,98.6%,65.3%,76%,78.6%,54.5%,68.4%,56.1%,77.3%,34.2%,66%,75.2%,60.4%,78.9%
